# About 83,000 compounds went through this panel and 20% of them were active in at least one assay; those are over-represented in the sample as a whole.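 Treatment: one concentration, 48 hours, 96-well format. Scoring: percent growth, with anything below 10 considered active.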 Activity calls are given as the source filed them.
# System: HL-60(TB) leukemia
# Assay: NCI-60 one-dose screen, 48 h (100 = growth as untreated, 0 = no growth, -100 = all killed)
# Conditions: 10 µM unless noted
row,Compound,growth
1,c1ccc([P+](CCC[P+](c2ccccc2)(c2ccccc2)c2ccccc2)(c2ccccc2)c2ccccc2)cc1,30.5% (inactive)
2,CCn1c(Sc2nnc(NC(C)=O)s2)nc2c1c(=O)n(C)c(=O)n2C,124% (inactive)
3,CCCCCCCC/C=C\CCCCCCCCOc1ccccc1CC(=O)NCC[N+]1(C)CCCC1,2.25% (active)
4,COc1ccccc1Cn1cc2c(c1)-c1oncc1CC2,1.41% (active)
5,CC(C)(C)OC(=O)N1C/C(=C\c2ccoc2)C(=O)/C(=C/c2ccoc2)C1,87.6% (inactive)
6,O=C(/C=C/c1cc2ccccc2[nH]c1=O)c1ccc(Cl)cc1,11.6% (inactive)
7,CS(=O)(=O)Nc1cc(-c2cc3ncc(C#N)c(Nc4ccc(Oc5ccccc5)c(Cl)c4)c3s2)cnc1Cl,64.6% (inactive)
8,COC(=O)C1=C(C(=O)OC)C23C=C(C)C1C2=C(C)C1(CC1)[C@@](C)(O)C3=O (stereo partly drawn),25.6% (inactive)
9,C/C(=C(/c1ccccc1)c1ccc(N2C(=O)c3cccc4c(NCc5ccccc5)ccc(c34)C2=O)cc1)c1ccccc1,103% (inactive)
10,C[C@]12CC[C@@H]3c4ccc(O)cc4CC[C@H]3[C@@H]1C[C@H](O)C2,52% (inactive)
11,COc1cc(C2=NN(c3ccccc3)C(c3cccc(Nc4ccnc5cc(C(F)(F)F)ccc45)c3)C2)cc(OC)c1OC (stereo not drawn),94.8% (inactive)
12,COc1cnc2c(c1)C(=O)c1c-2n(CCCN2CCC(O)CC2)c(=O)c2cc(Cl)ccc12,-35.9% (active)
13,CC[C@@H](C)/C=C(C)/C=C/C(=O)c1c(O)c(-c2ccc(O)cc2)cn(OC2CC(=O)CCC(C)OC(=O)CC2O)c1=O (stereo partly drawn),-10.1% (active)

# Reference: PubChem BioAssay (NCI)
